Screens from PubChem BioAssay.
INS promoter inh – TRM-6 insulin promoter activity inhibition. inhibition, % at 2 µM. 130,000 compounds, 0.9% hits. TRM-6 cells (human fetal islet line), insulin promoter-eGFP reporter, imaging; reporter expression induced with tamoxifen. AID 1273;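 active = inhibition above the mean plus 3 SD, with well images judged a real hit on visual review, cut at about 60% in these data, passing the limit was not always enough; inconclusive = inhibition over the cutoff but images rejected on review; inactive = inhibition not above the cutoff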
cytoskel mod – alters cytoskeleton assembly in HUVEC cells. inhibition, % at 2 µM. 91,000 compounds, 0.18% hits. HUVEC TNFa F-actin phalloidin imaging, high content;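 active = inhibition above the batch mean plus 3 SD and confirmed as a hit by visual image inspection, cut at about 30% in these data, passing the limit was not always enough; inconclusive = above the inhibition threshold but rejected on visual inspection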
Phagocyt inh – inhibitors of macrophage phagocytosis; J774A.1 macrophage IgG-bead phagocytosis, imaging; inhibition, % at 5 µM; 110,000 compounds, 0.07% hits; AID 1029;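 active = inhibition above the mean of the plate negative controls plus 5 SD, cut at about 13% in these data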;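 also: phagocytic index as fraction of beads internalized from green versus red external bead signal; plate controls were DMSO negative control for no effect and cytochalasin-D positive control for full effect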
VCAM1 TNFa inh – reduces TNF alpha induced VCAM1 expression in HUVEC | HUVEC TNFa-induced VCAM-1 immunofluorescence, high-content imaging | inhibition, % at 2 µM | 95,000 compounds, 0.48% hits;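 active = inhibition above the batch mean plus 3 SD, with images confirmed as a hit by eye, cut at about 37% in these data; inconclusive = inhibition above that limit but hit not confirmed in images; inactive = inhibition not above that limit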;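 also: 0% = TNF-stimulated DMSO wells and 100% = unstimulated control wells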
TNFa cytotox – HUVEC cytotoxicity counter-screen, TNF alpha stimulated; HUVEC TNFalpha-stimulated, Hoechst cell count, imaging; cell count reduction, % at 2 µM; 93,000 compounds, 0.17% hits;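 active = cell count reduction exceeding the screen mean by over 5 SD, scaled to untreated wells per plate, cut at about 78% in these data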;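 also: cells counted after 24 h of TNF alpha exposure following the 1 h pretreatment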
E-sel TNF inh – TNF alpha driven E-selectin expression inhibition; HUVEC TNFa-induced E-selectin immunofluorescence, high content; inhibition, % at 2 µM; 120,000 compounds, 0.71% hits;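 active = inhibition above the batch mean plus 3 SD, and confirmed as a hit on visual image review, cut at about 43% in these data; inconclusive = passes the inhibition cutoff but fails visual image review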;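 also: 0% = TNF-stimulated DMSO wells and 100% = unstimulated control wells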
The depositor's hits bear a star; ? = inconclusive; · = no result given. In the library only some 1.6% were active in any assay of this set; here they are far more common.

SMILES	INS promoter inh	cytoskel mod	Phagocyt inh	VCAM1 TNFa inh	TNFa cytotox	E-sel TNF inh
Cc1nc2ccc(S(=O)(=O)NCC(=O)N3CCCC(C)C3)cc2s1 (centres undefined)	73*	-1	-1	3	-31	·
COc1ccccc1N1CCN(C2CCN(C(=O)c3cccs3)CC2)CC1	7	·	·	·	·	·
O=C(Nc1ccccc1C(=O)N/N=C/c1ccco1)c1ccc(F)cc1	31	·	-3	·	·	94*
CCCC(C)NC(=O)c1ccc(OCc2ccc(Cl)cc2)c(OC)c1 (centres undefined)	19	·	-17	·	·	·
Cc1ccc(C(c2sc3nc(C)nn3c2O)N2CC(C)OC(C)C2)cc1 (centres undefined)	52	10	-5	1	2	-2
CCOC(=O)c1c(C)[nH]c(C(=O)COC(=O)CNC(=O)c2ccc(Cl)cc2Cl)c1C	-46	·	9	·	·	·
Cc1[nH]nc2c1C1(C(=O)N(Cc3ccc(Cl)cc3)c3ccccc31)C(C#N)=C(N)O2 (centres undefined)	21	23	0	-30	·	100*
CC[n+]1c(/C=C2\C=C(C)CC(C)(C)C2)sc2ccccc21	·	10	-4	24	20	-38
O=C1OC(c2ccccc2)/C(=C(/O)c2ccc(Cl)cc2)C1=O (centres undefined)	75*	-23	-1	16	9	10
CCN(CC)CCCN1CC(O)=C(c2nc3ccccc3s2)C1=N	66*	-2	2	-6	13	-9
NC(=O)NOCc1ccccc1	·	·	·	·	·	68*
CC[C@H](C)[C@@H](NC(=O)O[C@@H]1C(=O)c2cc(Br)ccc2O[C@H]1c1ccc2c(c1)OCO2)C(=O)OC	-70	·	·	·	·	-14
Cc1ccc(C(=O)c2c(NC(=O)c3ccccc3C)sc(C)c2C)cc1	-8	10	-1	0	-29	100*
CC1CC(C)(C)NC(=S)N1CCC(=O)NCc1ccc(Cl)cc1 (centres undefined)	-73	·	·	·	·	-14
O=C(OCCN1C(=O)c2ccccc2C1=O)c1ccco1	59	-3	·	0	-10	-17
CSc1nc2ccccc2n1C(=O)Oc1ccccc1	87*	-18	1	-7	-8	-14
OC(c1ccccc1)c1nccc2ccccc12 (centres undefined)	50	·	·	·	·	21
CN1C(=O)COc2ccc(C(=O)c3oc4ccccc4c3-c3cnc4c(c3)COc3ccccc3-4)cc21	57	-6	·	17	-1	-7
O=C(Nc1ccccc1C(=O)N/N=C/c1ccco1)c1ccccc1	41	·	1	·	·	·
c1csc(-c2cn3ccc4ccccc4c3n2)c1	86*	·	·	·	·	-21
NC(=O)COC(=O)CCCc1c[nH]c2ccccc12	?	-56	0	94*	79*	·
CC(C)(C)c1ccc(N/N=C(\C#N)S(=O)(=O)C(C)(C)C)cc1	-27	·	·	·	·	·
CCOC(=O)CNC(=O)Nc1cc(C(C)(C)C)nn1-c1ccccc1	25	·	2	·	·	-34
CNC(=S)N(CCc1ccccc1)Cc1cc2cc(OC)c(OC)cc2[nH]c1=O	62*	·	-8	·	·	-14
CCc1c(C(=O)N/N=C/c2ccc(C)o2)csc1C	71	13	·	-6	-15	-3
SMILES	INS promoter inh	cytoskel mod	Phagocyt inh	VCAM1 TNFa inh	TNFa cytotox	E-sel TNF inh
COc1cccc(C(C#N)N2CCCCC2)c1O (centres undefined)	47	48*	4	8	-12	-14
N=c1c2c(-c3ccccc3)c(-c3ccccc3)n(Cc3ccco3)c2ncn1Cc1ccco1	-89	·	-2	·	·	-45
CCCc1nn(CCc2ccccn2)c(N)c1CC	69*	·	0	·	·	-5
Cc1cc(C(=O)CCl)c(C)n1-c1ccon1	82*	·	·	·	·	·
O=C(/C=C/c1ccccc1)N1CCC(Cc2ccccc2)CC1	57	-8	5	-25	·	92*
O=C(Nc1ccc2nsnc2c1)c1ccc2c(c1)OCO2	0	12	2	29	29	100*
COc1ccc2cc(C(=O)NCc3ccco3)c(=O)oc2c1	-5	13	0	37	66	4
O=C(c1ccccc1)c1ccccc1C(=O)N1CCOCC1	90*	-7	-1	-8	9	-14
Cc1ccc(NS(=O)(=O)c2ccc3[nH]c(=O)[nH]c3c2)c(C)c1	·	·	·	·	·	0
CCN(CC)c1ccc(C(=O)OCC(=O)Nc2ccc3[nH]c(=O)[nH]c3c2)cc1	-28	·	·	·	·	·
Clc1ccc(CNc2ccc3nnc(-c4ccccc4)n3n2)cc1	-22	·	·	·	·	76*
CC(C)CCNC(=O)COc1ccc2c(c1)C(=O)CC(C)(C)O2	-12	·	-1	8	-11	23
